Compound activity (PubChem)
Tg IFNy HTS = T. gondii growth inhibition with IFN-gamma, primary screen, cell-based; Toxoplasma gondii growth in IFN-gamma-treated host cells; stronger effect = lower value; activity change, negative = inhibition, % (test concentration not listed); hit rate 3.8% among 69,000; AID 1259416, 2018; in the data active means activity change below about -70%, passing the limit was not always enough;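 further: host cells are HeLa cells infected with Toxoplasma gondii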
The depositor's hits bear a star; i = inactive; ! = repeats disagree. Shown is part of a subset that was picked to be rich in hits.

SMILES	Tg IFNy HTS
Cc1noc(C)c1CN1CC[C@H]2[C@@H]1CCN2CC(=O)N(C)C	4
Cc1noc(C)c1CN1CC2CC(C1)N(CC(=O)O)C2 (centres undefined)	107
CCN1C[C@]2(COC(=O)c3ccccc3N3C(=O)C[C@H](C)C3=O)CC[C@H](OC)[C@@]34[C@@H]5C[C@H]6[C@H](OC)[C@@H]5[C@](O)(C[C@@H]6OC)[C@@](O)([C@@H](OC)[C@H]23)[C@@H]14	13
O=C(NCc1ccc(F)cc1F)c1c(O)c2cccnc2n(Cc2ccccc2)c1=O	-104*
O=C(NC1CCCCCCCCCCC1)c1cc2cccnc2n(Cc2ccccc2)c1=O	75
Cc1c(C(=O)c2cccc3ccccc23)c2cccc3c2n1[C@H](CN1CCOCC1)CO3	-90*
C#CC1(O)CCC2C3CCC4=CC(=O)CCC4(C)C3CCC21C (centres undefined)	-43
COc1ccc(NC(=O)c2cc3cccnc3n(Cc3ccc(Cl)cc3)c2=O)cc1	i
Cc1ncc(CC(=O)N2CCN(C)C(c3ccccc3)C2)c(=O)[nH]1 (centres undefined)	-3
CCNC(=O)[C@H]1O[C@@H](n2cnc3c(N)ncnc32)[C@H](O)[C@@H]1O	7
CCN1C[C@H]2CN(c3cc(OC)ncn3)CCC[C@]2(C(=O)O)C1	98
O=C(NC1CCCCCC1)c1cc2cccnc2n(Cc2ccc(Cl)cc2)c1=O	-9
O=C(/C=C/c1ccc(Cl)cc1)C1C(=O)NC23CCCCC2C1c1ccccc1O3 (centres undefined)	12
CCN(CC)CCOC1CCC2(C)C(=CCC3C4CCC(=O)C4(C)CCC32)C1 (centres undefined)	-51
C[C@]12[C@H](O)CC3C(CC[C@@H]4C[C@@H](O)CC[C@]34C)[C@@]1(O)CC[C@@H]2C1=CC(=O)OC1 (some centres undefined)	-79*
c1ccc(CCN2CCCC3(CCNC3)C2)cc1 (centres undefined)	-49
CC(=O)O[C@@H]1CC2C(C)(C)C(=O)C=C[C@]2(C)C2CC[C@]3(C)C(=CC(=O)O[C@H]3c3ccoc3)[C@@]21C (some centres undefined)	-88*
O=C(c1ncccc1O)N1CCC2(CC1)NCCNC2=O	-43
CCS(=O)(=O)N1CC[C@@H]2OCCN(Cc3cccnc3)[C@@H]2C1	1
CCCCCCC(=O)O[C@H]1CC[C@H]2[C@@H]3CCC4=CC(=O)CC[C@]4(C)[C@H]3CC[C@]12C	-75*
CCC1(O)C(=O)OCc2c1cc1n(c2=O)Cc2cc3ccccc3nc2-1 (centres undefined)	-106*
COc1ccc(CC(=O)N2CCN(Cc3ccc4c(c3)OCO4)CC2)cc1OC	13
C=CCOCc1cncc2c1CCN(C1CCOC1)C2 (centres undefined)	0
O=c1[nH]c2ccccc2n1C1CCN(CCCC(c2ccc(F)cc2)c2ccc(F)cc2)CC1	-95*!
N#CC(C#N)=Cc1ccc([N+](=O)[O-])c(O)c1	13
SMILES	Tg IFNy HTS
c1cnc(N2CCO[C@H]3CN(Cc4cccs4)C[C@@H]32)nc1	-71*
COc1cc2c(cc1OC)[C@@H]1C(=O)c3ccc4c(c3O[C@@H]1CO2)CC(C(C)C)O4 (some centres undefined)	-82*
Cn1nc(C(=O)Nc2cnc3n2CCCC3)c2ccccc21	4
O=C(Nc1ccccc1Cl)c1c(O)c2cccnc2n(Cc2ccccc2)c1=O	25
CC(=O)[C@H]1CC[C@H]2[C@@H]3CC[C@H]4C[C@H](O)CC[C@]4(C)[C@H]3C(=O)C[C@]12C	17
Fc1cnc(NC2COC3(CCN(Cc4ccccc4)C3)C2)nc1 (centres undefined)	-5
CCN1CCC2(CC1)CC(Nc1ncccn1)CO2 (centres undefined)	-2
Cc1ccc(NC(=O)c2c(O)c3cccnc3n(Cc3ccccc3)c2=O)cc1F	30
COc1ccc2c(c1)C1(CCN(C(=O)c3cccc4[nH]ccc34)CC1)CC2CC(=O)O (centres undefined)	44
COc1cc(N2CC[C@@H]3[C@H]2CCN3Cc2cccnc2)ncn1	-5
CCCN1C(=O)C(C(=O)/C=C/c2ccc(C)cc2)C2c3ccccc3OC13CCCCC23 (centres undefined)	4
O=C(Nc1ccccc1F)c1cc2cccnc2n(Cc2ccccc2)c1=O	124
COc1ccccc1NC(=O)c1c(O)c2cccnc2n(Cc2ccccc2)c1=O	47
C=CCN1CC[C@H]2[C@@H]1CCN2C(=O)c1cc(C)on1	19
Cc1cc(NC(=O)c2cc3cccnc3n(Cc3ccccc3)c2=O)no1	93
Cc1ccc(NC(=O)c2c(O)c3cccnc3n(Cc3ccccc3)c2=O)cc1C	94
C[C@]12CC/C(=N\OCCN)C[C@@H]1C(=O)C[C@@H]1[C@@H]2CC[C@]2(C)C(=O)CC[C@@H]12	-34
CC1(C)C(=O)C=C[C@@]2(C)C1C(=O)C(=O)[C@]1(C)C2CC[C@@]2(C)[C@H](c3ccoc3)C[C@H]3O[C@]321 (some centres undefined)	-79*
C[C@@H]1O[C@@H](O[C@H]2C[C@@H](O)[C@]3(CO)[C@H]4[C@H](O)C[C@]5(C)[C@@H](C6COC(=O)C6)CC[C@]5(O)[C@@H]4CC[C@]3(O)C2)[C@H](O)[C@H](O)[C@H]1O (some centres undefined)	-99*
Cc1cccc(CN2C[C@H]3OCCN(C)[C@H]3C2)n1	2
Clc1ccc(CSC(Cn2ccnc2)c2ccc(Cl)cc2Cl)cc1 (centres undefined)	-84*
